From PubChem BioAssay (NCI)
Values joined by “and” are separate entries in the source; they are usually repeats but may differ in a detail not shown here. Equal values may be shown once. This is part of a sample that, as a whole, favours compounds with a hit. Of some 79,000 tested, about 15% had one in any assay. A structure can be active in one record and inactive in another. Active and inactive are the calls of the source. Cut-off read from the data, not from the text of the source: active = growth inhibition above about 70%; inactive = the rest.

Experiments:
[1] = NCI Yeast Anticancer Drug Screen. Data for the wt1 strain (AID 149);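 note: 0% = growth of vehicle-treated wt1 cultures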; details: S. cerevisiae wt1 strain (SPY 50644) growth inhibition, stronger effect = higher value
Procedure, shortened: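 The wt1 strain was treated with compounds, and growth was compared with vehicle-treated cultures to give inhibition.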

[2] = NCI Yeast Anticancer Drug Screen. Data for the rad50EPP+ strain (AID 151);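 note: 0% = growth of vehicle-treated control cultures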; details: S. cerevisiae rad50 mutant strain, stronger effect = higher value
Procedure, shortened: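 Read-out is yeast growth inhibition relative to vehicle; cells used were the rad50EPP+ strain.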

[3] = NCI Yeast Anticancer Drug Screen. Data for the mgt1 strain (AID 153); details: S. cerevisiae mgt1 mutant growth inhibition, stronger effect = higher value
Procedure, shortened: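 Measured: inhibition of mgt1 yeast growth by compound, normalized to vehicle-treated cultures.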

[4] = NCI Yeast Anticancer Drug Screen. Data for the rad50 strain (AID 155);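 note: 0% = growth of vehicle-only cultures of the same strain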; details: S. cerevisiae rad50 strain growth inhibition, stronger effect = higher value
Procedure, shortened: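 Cells are treated with compound, grown, and their growth is then scored against vehicle-only cultures of the same repair-deficient yeast strain.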

[5] = NCI Yeast Anticancer Drug Screen. Data for the mec2-1 strain (AID 157); details: S. cerevisiae mec2-1 strain, stronger effect = higher value
Procedure, shortened: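 Using mec2-1 yeast: add compound, measure growth, express inhibition versus vehicle-treated cultures.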

[6] = NCI Yeast Anticancer Drug Screen. Data for the rad14 strain (AID 159);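 note: 0% = growth of vehicle-treated control cultures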; details: S. cerevisiae rad14 strain growth inhibition, stronger effect = higher value
Procedure, shortened: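 Readout: yeast growth inhibition, referenced to vehicle-only cultures. Strain bears a defined alteration in DNA damage repair.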

[7] = NCI Yeast Anticancer Drug Screen. Data for the sgs1 mgt1 strain (AID 161);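 note: 0% = growth of cultures given vehicle only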; details: S. cerevisiae sgs1 mgt1 strain, stronger effect = higher value
Procedure, shortened: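 This yeast growth screen uses a strain with defined DNA-repair lesions; compound-treated growth is compared with vehicle-treated growth.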

[8] = NCI Yeast Anticancer Drug Screen. Data for the CLN2oe strain (AID 163);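 note: 0% = growth of vehicle-only control cultures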; details: S. cerevisiae CLN2oe strain, stronger effect = higher value
Procedure, shortened: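 Whole-cell yeast growth assay. A strain engineered for altered cell-cycle control received compound, and inhibition relative to vehicle-treated cultures was recorded.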

[9] = NCI Yeast Anticancer Drug Screen. Data for the cln2 rad14 strain (AID 165);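 note: 0% = growth equal to vehicle treated cultures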; details: S. cerevisiae cln2 rad14 strain, stronger effect = higher value
Procedure, shortened: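 Yeast strain cln2 rad14, bearing defects in cell cycle control and DNA repair, serves as the test system; values reflect growth inhibition compared with vehicle.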

[10] = NCI Yeast Anticancer Drug Screen. Data for the bub3 strain (AID 167); details: S. cerevisiae bub3 mutant strain, stronger effect = higher value
Procedure, shortened: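 Part of a panel of yeast mutants defective in DNA damage repair or cell cycle regulation. Each strain is grown with compound, and inhibition is calculated relative to solvent-treated cultures.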

[11] = NCI Yeast Anticancer Drug Screen. Data for the wt2 strain (AID 169);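 note: 0% = growth of vehicle-treated yeast cultures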; details: S. cerevisiae wt2 strain growth inhibition, stronger effect = higher value
Procedure, shortened: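 Treated yeast vs. vehicle-treated yeast: growth inhibition determined.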

[12] = NCI Yeast Anticancer Drug Screen. Data for the mlh1 strain (AID 171);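 note: 0% = growth of vehicle-treated control cultures of the same strain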; details: S. cerevisiae mlh1 strain growth inhibition, stronger effect = higher value
Procedure, shortened: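 A yeast strain with a defined genetic lesion serves as the test organism. Cultures receive compound or vehicle, and growth is measured.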

[13] = NCI Yeast Anticancer Drug Screen. Data for the sgs1 strain (AID 173);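 note: 0% = growth of vehicle-only control cultures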; details: S. cerevisiae sgs1 mutant, stronger effect = higher value
Procedure, shortened: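 A genetically defined yeast mutant is incubated with the test compound, and its growth is compared to that of the same strain given vehicle.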

[14] = NCI Yeast Anticancer Drug Screen. Data for the rad18 strain (AID 177); details: S. cerevisiae rad18 mutant growth inhibition, stronger effect = higher value
Procedure, shortened: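 Measured value is growth inhibition of a yeast strain bearing a DNA repair alteration, referenced to vehicle-treated cells.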

[15] = NCI Yeast Anticancer Drug Screen. Data for the mlh1 rad18 strain (AID 175); details: S. cerevisiae mlh1 rad18 strain growth inhibition, stronger effect = higher value
Procedure, shortened: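 Steps: expose repair-defective yeast to compound; measure growth; express inhibition against vehicle-treated controls.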

[16] = at 5.0 µM (retest, dose inferred, filed as 0.5)
[17] = at 50.0 µM (retest, dose inferred, filed as 5.0)

Measured: growth inhibition

Cc1ccc(Cl)c2c(=O)c3ccccc3[nH]c12
active: [4]; [17] 71% | [4]; at 50.0 µM 84.1%
inactive: [1]; at 1.2 µM -1% | [1]; at 3.7 µM -3% | [1]; at 11.0 µM -2% | [1]; at 33.0 µM 0% | [1]; at 100.0 µM 5% | [2]; at 1.2 µM 4% | [2]; at 3.7 µM 2% | [2]; at 11.0 µM 12% | [2]; at 33.0 µM 24% | [2]; at 100.0 µM 58% | [3]; at 1.2 µM -2% | [3]; at 3.7 µM -1% | [3]; at 11.0 µM 0% | [3]; at 33.0 µM 0% | [3]; at 100.0 µM 7% | [4]; at 1.2 µM -9% | [4]; at 3.7 µM -44% | [4]; [16] 5% | [4]; at 11.0 µM 14% | [4]; at 33.0 µM 3% | [4]; at 100.0 µM 51% | [5]; at 1.2 µM -1% | [5]; at 3.7 µM -3% | [5]; [16] 4% | [5]; at 11.0 µM -2% | [5]; at 33.0 µM 1% | [5]; [17] 32% | [5]; at 50.0 µM 40% | [5]; at 100.0 µM 11% | [6]; at 1.2 µM 0% | [6]; at 3.7 µM 3% | [6]; at 11.0 µM 4% | [6]; at 33.0 µM 5% | [6]; at 100.0 µM 19% | [7]; [16] 0% | [7]; [17] 34% | [7]; at 50.0 µM 41.3% | [8]; at 1.2 µM -4% | [8]; at 3.7 µM -5% | [8]; at 11.0 µM -4% | [8]; at 33.0 µM -2% | [8]; at 100.0 µM -12% | [9]; [16] -8% | [9]; [17] 9% | [9]; at 50.0 µM 11.2% | [10]; at 1.2 µM -3% | [10]; at 3.7 µM -2% | [10]; [16] -5% | [10]; at 11.0 µM -7% | [10]; at 33.0 µM -1% | [10]; [17] 14% | [10]; at 50.0 µM 27.6% | [10]; at 100.0 µM 4% | [11]; at 1.2 µM 0% | [11]; at 3.7 µM 8% | [11]; at 11.0 µM 1% | [11]; at 33.0 µM 4% | [11]; at 100.0 µM 10% | [12]; at 1.2 µM 0% | [12]; at 3.7 µM -1% | [12]; at 11.0 µM 0% | [12]; at 33.0 µM 0% | [12]; at 100.0 µM 12% | [13]; at 1.2 µM -2% | [13]; at 3.7 µM 2% | [13]; at 11.0 µM -1% | [13]; at 33.0 µM 4% | [13]; at 100.0 µM 23% | [14]; at 1.2 µM 1% | [14]; at 3.7 µM 2% | [14]; at 11.0 µM 2% | [14]; at 33.0 µM 7% | [14]; at 100.0 µM 54%

CCC(C)C(=O)OCC(=O)c1ccc(-c2ccccc2)cc1 (stereo unspecified)
inactive: [1]; at 1.2 µM -1% | [1]; at 3.7 µM -2% | [1]; at 11.0 µM -2% | [1]; at 33.0 µM -5% | [1]; at 100.0 µM -7% | [2]; at 1.2 µM 1% | [2]; at 3.7 µM 3% | [2]; at 11.0 µM 8% | [2]; at 33.0 µM 10% | [2]; at 100.0 µM 9% | [3]; at 1.2 µM 0% | [3]; at 3.7 µM -1% | [3]; at 11.0 µM 1% | [3]; at 33.0 µM -4% | [3]; at 100.0 µM -35% | [4]; at 1.2 µM 0% | [4]; at 3.7 µM 0% | [4]; [16] 13% | [4]; at 11.0 µM 0% | [4]; at 33.0 µM 1% | [4]; [17] -8% | [4]; at 50.0 µM -8.9% | [4]; at 100.0 µM -2% | [5]; at 1.2 µM -3% | [5]; at 3.7 µM -2% | [5]; [16] -3% | [5]; at 11.0 µM -2% | [5]; at 33.0 µM -4% | [5]; [17] 0% | [5]; at 50.0 µM 2.3% | [5]; at 100.0 µM -6% | [6]; at 1.2 µM -1% | [6]; at 3.7 µM 1% | [6]; at 11.0 µM 5% | [6]; at 33.0 µM 5% | [6]; at 100.0 µM 4% | [7]; [16] 6% | [7]; [17] -1% | [7]; at 50.0 µM -3.05% | [8]; at 1.2 µM 3% | [8]; at 3.7 µM 3% | [8]; at 11.0 µM 1% | [8]; at 33.0 µM -6% | [8]; at 100.0 µM -7% | [9]; [16] -5% | [9]; [17] -8% | [9]; at 50.0 µM 2.3% | [10]; at 1.2 µM 25% | [10]; at 3.7 µM 35% | [10]; [16] 54% | [10]; at 11.0 µM 51% | [10]; at 33.0 µM 68% | [11]; at 1.2 µM -1% | [11]; at 3.7 µM -2% | [11]; at 11.0 µM -1% | [11]; at 33.0 µM -5% | [11]; at 100.0 µM -6% | [13]; at 1.2 µM -1% | [13]; at 3.7 µM -1% | [13]; at 11.0 µM -1% | [13]; at 33.0 µM -3% | [13]; at 100.0 µM -4% | [15]; [16] -4% | [15]; [17] 5% | [15]; at 50.0 µM -2.1% | [14]; at 1.2 µM -1% | [14]; at 3.7 µM 2% | [14]; at 11.0 µM 1% | [14]; at 33.0 µM -1% | [14]; at 100.0 µM -5%
active: [10]; [17] 74% | [10]; at 50.0 µM 87.2% | [10]; at 100.0 µM 75%

CCCCCCCCCCCCCCCCCN
32.8% (inactive) and 90.2% (active): [10]; at 50.0 µM
inactive: [1]; at 1.2 µM -23% | [1]; at 3.7 µM -25% | [1]; at 11.0 µM -5% | [2]; at 1.2 µM -14% | [2]; at 3.7 µM 11% | [3]; at 1.2 µM -29% | [3]; at 3.7 µM -24% | [4]; at 1.2 µM -27% | [4]; at 3.7 µM -17% | [4]; [16] 26% | [5]; at 1.2 µM -37% | [5]; at 3.7 µM -28% | [5]; [16] 51% | [6]; at 1.2 µM -31% | [6]; at 3.7 µM -24% | [6]; at 11.0 µM 14% | [7]; [16] 7% | [7]; [17] 50% | [8]; at 1.2 µM -22% | [8]; at 3.7 µM 11% | [9]; [16] 16% | [9]; at 50.0 µM 6.8% and 37% | [10]; at 1.2 µM -10% | [10]; at 3.7 µM -4% | [10]; [16] 54% | [11]; at 1.2 µM -15% | [11]; at 3.7 µM -12% | [11]; at 11.0 µM 49% | [13]; at 1.2 µM -46% | [13]; at 3.7 µM -3% | [13]; at 11.0 µM 58% | [15]; [16] 41% | [14]; at 1.2 µM -38% | [14]; at 3.7 µM -18% | [14]; at 11.0 µM 61% | [14]; at 33.0 µM 15%
3.15% (inactive) and 90.2% (active): [4]; at 50.0 µM
47.4% (inactive) and 92.5% (active): [7]; at 50.0 µM
23.5% (inactive) and 89.9% (active): [15]; at 50.0 µM
-6.55% (inactive) and 92% (active): [5]; at 50.0 µM
active: [1]; at 33.0 µM 90% | [1]; at 100.0 µM 94% | [2]; at 11.0 µM 82% | [2]; at 33.0 µM 97% | [2]; at 100.0 µM 96% | [3]; at 11.0 µM 86% | [3]; at 33.0 µM 97% | [3]; at 100.0 µM 96% | [4]; at 11.0 µM 85% | [4]; at 33.0 µM 97% | [4]; [17] 96% | [4]; at 100.0 µM 94% | [5]; at 11.0 µM 91% | [5]; at 33.0 µM 98% | [5]; [17] 97% | [5]; at 100.0 µM 93% | [6]; at 33.0 µM 95% | [6]; at 100.0 µM 94% | [8]; at 11.0 µM 94% | [8]; at 33.0 µM 98% | [8]; at 100.0 µM 95% | [9]; [17] 90% | [10]; at 11.0 µM 90% | [10]; at 33.0 µM 98% | [10]; [17] 97% | [10]; at 100.0 µM 95% | [11]; at 33.0 µM 90% | [11]; at 100.0 µM 96% | [13]; at 33.0 µM 97% | [13]; at 100.0 µM 96% | [15]; [17] 96% | [14]; at 100.0 µM 93%
